Molecules are shown by their SMILES. More than one record can exist for a structure, and the calls need not agree. Activity calls are given as the source filed them. The calls were made as follows: active = hit-call score of the fitted dose curve at least 0.9, where 1 is the maximum; inactive = score below 0.9.

What all share (conditions): mRNA level, 48 h; actives raise or lower the signal
Read-out in one test: CYP2C9 (gene 1559)
Nature of the test: LTEA_HepaRG_CYP2C9: Life Technologies and Expression Analysis (LTEA) Assay for CYP2C9 using HepaRG (AID 2283484). A digest of the protocol:
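Differentiated human HepaRG cells were exposed 48 h in serum-free induction medium to eight half-log concentrations up to 100 uM in 0.5% DMSO. CYP2C9 mRNA was measured by qRT-PCR, normalized to ACTB, GAPDH and POLR2A, and fitted bidirectionally against DMSO.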

Read-out in another test: CYP2E1 (gene 1571)
The experiment in a line: LTEA_HepaRG_CYP2E1: Life Technologies and Expression Analysis (LTEA) Assay for CYP2E1 using HepaRG (AID 2283485). In a few lines: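 Differentiated HepaRG cells were treated in duplicate for 48 h with chemicals in 0.5% DMSO, from 100 uM downward in half-log dilutions. RNA was then analysed by qRT-PCR for CYP2E1 induction or loss.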

Read-out in another test: CYP4A11 (gene 1579)
Nature of the test: LTEA_HepaRG_CYP4A11: Life Technologies and Expression Analysis (LTEA) Assay for CYP4A11 using HepaRG (AID 2283486). In a few lines:
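Differentiated HepaRG cells, 48 h after plating, exposed in duplicate for 48 h to 8 half-log concentrations up to 100 uM in 0.5% DMSO in serum-free induction medium. CYP4A11 mRNA measured by TaqMan qRT-PCR, normalized to ACTB, GAPDH and POLR2A.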

Read-out in test [1]: Cytochrome P450 3A4 (Homo sapiens) (UniProt P08684)
Nature of the test: LTEA_HepaRG_CYP3A4: Life Technologies and Expression Analysis (LTEA) Assay for CYP3A4 using HepaRG (AID 2283487). A digest of the protocol:
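In a human hepatic line (HepaRG), duplicate wells were treated 48 h with up to 100 uM chemical in half-log dilutions. Endpoint: CYP3A4 mRNA induction or loss relative to 0.5% DMSO vehicle, by qRT-PCR.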

Read-out in test [2]: DNA damage-inducible transcript 3 (DDIT3), DDIT3 (gene 1649)
Nature of the test: LTEA_HepaRG_DDIT3: Life Technologies and Expression Analysis (LTEA) Assay for DNA damage-inducible transcript 3 (DDIT3) using HepaRG (AID 2283488). A digest of the protocol: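 Changes in DDIT3 transcript, in either direction relative to 0.5% DMSO vehicle, were quantified by TaqMan qRT-PCR after 48 h chemical exposure of HepaRG cells at 8 concentrations, maximum 100 uM.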

Read-out in test [3]: Pro-epidermal growth factor (Homo sapiens) (UniProt P01133)
Nature of the test: LTEA_HepaRG_EGF: Life Technologies and Expression Analysis (LTEA) Assay for Epidermal growth factor (EGF) using HepaRG (AID 2283489). A digest of the protocol:
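HepaRG cells (~100,000/well, 48 h pre-culture) exposed in duplicate for 48 h in serum-free induction medium to 8 half-log concentrations up to 100 uM in 0.5% DMSO. EGF mRNA by qRT-PCR, normalized to ACTB/GAPDH/POLR2A; bidirectional fit versus DMSO.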

Read-out in test [4]: Early growth response protein 1 (EGR1) transcription factor, EGR1 (gene 1958)
Nature of the test: LTEA_HepaRG_EGR1: Life Technologies and Expression Analysis (LTEA) Assay for Early growth response protein 1 (EGR1) transcription factor using HepaRG (AID 2283490). A digest of the protocol:
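Differentiated human HepaRG cells in serum-free induction medium were exposed in duplicate for 48 h to eight concentrations (top 100 uM, half-log steps) in 0.5% DMSO. EGR1 mRNA was quantified by qRT-PCR, normalized to ACTB, GAPDH and POLR2A, and fitted bidirectionally versus DMSO.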

Read-out in test [5]: Ezrin (EZR), EZR (gene 7430)
Nature of the test: LTEA_HepaRG_EZR: Life Technologies and Expression Analysis (LTEA) Assay for Ezrin (EZR) using HepaRG (AID 2283491). In a few lines: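 Gain or loss of EZR mRNA is scored relative to 0.5% DMSO in human HepaRG cultures treated 48 h with test chemicals in duplicate, eight half-log concentrations from 100 uM.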

Read-out in test [6]: Cytochrome P450 3A7 (Homo sapiens) (UniProt P24462)
The experiment in a line: LTEA_HepaRG_CYP3A7: Life Technologies and Expression Analysis (LTEA) Assay for CYP3A7 using HepaRG (AID 2283492). A digest of the protocol: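 Differentiated HepaRG cells in serum-free induction medium exposed 48 h in duplicate to 8-point half-log series from 100 uM top in 0.5% DMSO. CYP3A7 mRNA by qRT-PCR, normalized to ACTB/GAPDH/POLR2A, bidirectional fit versus DMSO.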

Read-out in a further test: CYP3A5 (gene 1577)
The experiment in a line: LTEA_HepaRG_CYP3A5: Life Technologies and Expression Analysis (LTEA) Assay for CYP3A5 using HepaRG (AID 2283493). A digest of the protocol:
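mRNA induction or loss of CYP3A5 assessed in HepaRG after 48 h dosing, 100 uM top concentration, duplicate wells; TaqMan qRT-PCR with ACTB, GAPDH, POLR2A normalization; 0.5% DMSO as negative control.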

Chain of Cytochrome P450 3A4 (Homo sapiens) (P08684 whole entry, looked up): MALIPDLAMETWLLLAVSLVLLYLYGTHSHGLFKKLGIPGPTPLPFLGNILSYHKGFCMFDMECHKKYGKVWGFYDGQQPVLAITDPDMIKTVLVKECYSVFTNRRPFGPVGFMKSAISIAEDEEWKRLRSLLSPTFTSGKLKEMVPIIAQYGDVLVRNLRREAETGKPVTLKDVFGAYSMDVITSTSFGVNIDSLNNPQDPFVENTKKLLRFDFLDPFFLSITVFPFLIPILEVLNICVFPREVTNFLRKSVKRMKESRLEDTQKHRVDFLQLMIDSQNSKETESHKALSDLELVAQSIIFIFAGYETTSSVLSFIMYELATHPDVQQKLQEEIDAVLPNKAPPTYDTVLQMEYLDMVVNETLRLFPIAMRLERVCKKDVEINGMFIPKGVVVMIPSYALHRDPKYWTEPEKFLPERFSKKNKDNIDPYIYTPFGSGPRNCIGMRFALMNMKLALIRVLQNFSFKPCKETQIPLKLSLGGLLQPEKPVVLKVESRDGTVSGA
Chain of Cytochrome P450 3A7 (Homo sapiens) (P24462 whole entry, looked up): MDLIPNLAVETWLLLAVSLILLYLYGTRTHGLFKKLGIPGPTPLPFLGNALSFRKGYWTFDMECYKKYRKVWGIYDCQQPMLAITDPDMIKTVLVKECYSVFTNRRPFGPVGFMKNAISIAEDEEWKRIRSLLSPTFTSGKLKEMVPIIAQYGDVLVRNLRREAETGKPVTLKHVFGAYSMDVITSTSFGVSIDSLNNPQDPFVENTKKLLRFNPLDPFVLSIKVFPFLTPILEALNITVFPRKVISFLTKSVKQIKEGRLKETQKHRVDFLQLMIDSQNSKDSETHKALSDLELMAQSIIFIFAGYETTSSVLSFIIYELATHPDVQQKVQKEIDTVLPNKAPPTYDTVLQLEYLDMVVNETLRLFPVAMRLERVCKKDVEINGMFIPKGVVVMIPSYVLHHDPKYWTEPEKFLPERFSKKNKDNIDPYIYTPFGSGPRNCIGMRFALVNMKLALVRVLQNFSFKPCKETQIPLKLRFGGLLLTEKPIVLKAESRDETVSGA

Regarding `CC(C)(c1ccc(O)cc1)c1ccc(O)cc1`, the AC50 – broadly, the concentration giving half of the maximal activity seen – with CYP2C9 (gene 1559) is 9.92 µM (active). In addition, the call (with CYP2C9 (gene 1559); with CYP2E1 (gene 1571); with CYP4A11 (gene 1579); in [1]; in [2]; in [3]) was inactive. Also, the result (in test [4]; in [5]; in [6]; in the test with CYP3A5 (gene 1577)) was inactive.

In the case of `c1ccc2[nH]c(-c3cscn3)nc2c1`, the compound was classed as inactive (with CYP2C9 (gene 1559); in the test with CYP4A11 (gene 1579); in [2]; in test [3]; in test [4]; in test [5]). Moreover, the outcome in the test with CYP3A5 (gene 1577) was inactive. In addition, the AC50 with CYP2E1 (gene 1571) is 50 µM (active).

`CC(=O)S[C@@H]1CC2=CC(=O)CC[C@]2(C)[C@H]2CC[C@@]3(C)[C@@H](CC[C@@]34CCC(=O)O4)[C@H]12`: the AC50 with CYP2E1 (gene 1571) was 63 µM (active); with CYP4A11 (gene 1579) it was 51.8 µM (active); in test [5], 0.387 µM (active); with CYP3A5 (gene 1577), 50 µM (active). Moreover, the compound was called inactive in [2], in test [3] and in test [4].

With `c1ccc(Nc2ccccc2)cc1`, the compound was classed as inactive (with CYP2E1 (gene 1571); in the test with CYP4A11 (gene 1579); in test [1]; in [2]; in test [3]; in test [4]). The result (in [5]; in [6]; with CYP3A5 (gene 1577)) was inactive.

As to `N[C@@H](Cc1cc(I)c(Oc2ccc(O)c(I)c2)c(I)c1)C(=O)O`, the concentration at half-maximal activity (AC50) with CYP2E1 (gene 1571) was 0.00253 µM (active); with CYP4A11 (gene 1579) it was 7.94 µM (active); in test [2], 49.7 µM (active). The result in test [3], in test [4] and in test [5] was inactive.

As to `COC(=O)c1ccccc1C(=O)O`, the call (in the test with CYP2C9 (gene 1559); with CYP2E1 (gene 1571); in the test with CYP4A11 (gene 1579); in [1]; in test [2]; in test [3]) was inactive. Besides, the result (in test [4]; in [5]; in [6]; with CYP3A5 (gene 1577)) was inactive.

With `CCN(CC)C(=O)c1cccc(C)c1`, the AC50 with CYP2C9 (gene 1559) was 3.56 µM (active); with CYP2E1 (gene 1571), 13.4 µM (active). Besides, the compound was called inactive (with CYP4A11 (gene 1579); in [2]; in [3]; in test [4]; in [5]; in the test with CYP3A5 (gene 1577)).

As to `C#C[C@]1(O)CC[C@H]2[C@@H]3CCC4=CC(=O)CC[C@@H]4[C@H]3CC[C@@]21CC`, the compound was called inactive (in the test with CYP2C9 (gene 1559); in [1]; in [2]; in test [3]; in test [4]; in [5]). Also, the compound was classed as inactive with CYP3A5 (gene 1577). Besides, the AC50 is 0.00149 µM (active) with CYP2E1 (gene 1571) and 0.0276 µM (active) with CYP4A11 (gene 1579).

Turning to `O=C(c1ccccc1)C1CCCCC1`, the compound was classed as inactive (with CYP2C9 (gene 1559); with CYP2E1 (gene 1571); with CYP4A11 (gene 1579); in test [1]; in test [2]; in [3]). In addition, the call (in test [4]; in test [5]; in test [6]; with CYP3A5 (gene 1577)) was inactive.

For the compound `CSC(=O)c1cccc2nnsc12`, the compound was called inactive (in the test with CYP2C9 (gene 1559); with CYP2E1 (gene 1571); in the test with CYP4A11 (gene 1579); in [1]; in test [2]; in test [3]). Moreover, the result (in [4]; in [5]; in test [6]; with CYP3A5 (gene 1577)) was inactive.

Take `CCOC(=O)c1ccc(O)cc1`: the compound was called inactive (in the test with CYP2C9 (gene 1559); with CYP2E1 (gene 1571); with CYP4A11 (gene 1579); in test [2]; in test [3]; in test [4]). For the same compound, the compound was classed as inactive (in test [5]; in test [6]; with CYP3A5 (gene 1577)).

Take `COc1c(Cl)ccc(Cl)c1C(=O)O`: the compound was classed as inactive (with CYP2C9 (gene 1559); with CYP2E1 (gene 1571); with CYP4A11 (gene 1579); in test [1]; in [2]; in test [4]). Further, the compound was classed as inactive (in [5]; in test [6]; in the test with CYP3A5 (gene 1577)).

Turning to `O=C(Nc1ccc([N+](=O)[O-])cc1Cl)c1cc(Cl)ccc1O`, the AC50 was 3.21 µM (active) with CYP2C9 (gene 1559); 2.07 µM (active) with CYP2E1 (gene 1571); 3.41 µM (active) with CYP4A11 (gene 1579); 3.35 µM (active) in test [2]; 12.1 µM (active) in [3]; 1.76 µM (active) in [4]. The AC50 with CYP3A5 (gene 1577) was 7.24 µM (active). The compound was called inactive in test [5].

With `CCCN(CCC)C(=O)SCC`, the outcome (in the test with CYP2C9 (gene 1559); with CYP2E1 (gene 1571); in the test with CYP4A11 (gene 1579); in test [1]; in test [2]; in test [3]) was inactive. Further, the outcome (in [4]; in test [5]; in test [6]; in the test with CYP3A5 (gene 1577)) was inactive.
